DT40 TDP1 CPT: qHTS for Inhibitors of human tyrosyl-DNA phosphodiesterase 1 (TDP1): qHTS in cells in presence of CPT; chicken DT40 Tdp1-/-;hTDP1 cells + 20 nM CPT, ATP luminescence, 48 h; Potency, µM (series often up to 46.2 µM), for inactives: top-dose activity change, negative = growth inhibition, hits mostly inhibitors; 420,000 tested, 12% active; AID 686979, 2013; further: potency means the concentration at half of the fitted maximal effect; nearly all actives have a fitted effect of over 55% in size
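Cell growth measured by CellTiter-Glo luminescence after a minimum 48 h, 37 C compound exposure with 20 nM CPT in Tdp1-knockout DT40 cells stably expressing hTDP1, seeded 400/well; qHTS titration format.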
HT1080NT lethal: qHTS for induction of synthetic lethality in tumor cells producing 2HG: qHTS for the HT-1080-NT fibrosarcoma cell line | AID 686970, 2013 | HT-1080-NT fibrosarcoma viability, CellTiter-Glo ATP luminescence, 48 h | 360,000 tested, 1.6% active | Potency, µM (doses to about 46.1 µM), for the others: top-dose activity, negative = less viability, usual class: cytotoxic;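 further: NT is the 2HG producing partner of a matched IDH1 knockdown line; potency means the concentration at half of the fitted maximal effect; 0% = DMSO-treated cells and -100% = media-only wells without cells; nearly all actives have a fitted effect of over 55% in size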
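HT-1080-NT fibrosarcoma cells (2HG-overproducing), 750 cells/well in RPMI with 5% FBS, dosed after 2 h and incubated 48 h at 37C. CellTiter-Glo luminescence normalized to DMSO and no-cell wells; concentration-response curves fitted and classed.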
IL-1B inflam inh: qHTS for Inhibitors of Inflammasome Signaling: IL-1-beta AlphaLISA Primary Screen. THP-1 LPS/ATP IL-1B secretion, AlphaLISA, 16 h; stronger effect = lower value. activity change, % at 57.5 µM. 360,000 tested, 4.7% active; in the data active means activity change below about -50%; inconclusive means mostly about -30% to -49%
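Secreted IL-1B measured by AlphaLISA bead assay after 16 h compound exposure of THP-1 cells; compounds (final up to 57.5 uM) added 1 h before LPS (250 ng/mL) and ATP (1.25 mM) stimulation; lower signal means less secretion.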
TDP1 cell noCPT: qHTS for Inhibitors of human tyrosyl-DNA phosphodiesterase 1 (TDP1): qHTS in cells in absence of CPT | DT40 Tdp1-/- hTDP1 cells, no CPT, ATP luminescence, 48 h | Potency, µM (series often up to 46.2 µM), without a hit: at the top dose activity change, negative = growth inhibition, actives largely listed as inhibitors | 420,000 tested, 15% active | AID 686978, 2013; further: potency means the concentration at half of the fitted maximal effect; nearly all actives have a fitted effect of over 55% in size
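DT40 Tdp1-/-;hTDP1 cells, no CPT (DMSO vehicle only), 400 cells/well; compounds pin-transferred; ≥48 hr, 37 °C; CellTiter-Glo 30 min RT dark, luminescence read.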
HT1080 IDH1KD tx: qHTS for induction of synthetic lethality in tumor cells producing 2HG: qHTS for the HT-1080-IDH1KD cell line | AID 686971, 2013 | 360,000 tested, 2% active | Potency, µM (highest dose often 46.1 µM), for the others: at the highest dose activity, negative = toxicity, hits mostly cytotoxic | HT-1080 IDH1 knockdown viability, ATP luminescence, 48 h;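 further: potency means the concentration at half of the fitted maximal effect; 0% = DMSO wells and -100% = cell-free medium wells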
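IDH1KD HT-1080 cells, 750/well, RPMI + 5% FBS; compound pinned after 2 h settling; 48 h, 37 °C; CellTiter-Glo luminescence; % activity normalised to DMSO and no-cell wells; curves fitted, classed by r2 and efficacy.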
Active calls of the source: *; ? = inconclusive; . = no result shown; [ ] = dose if it differs, or a comment. Hits are enriched below; roughly 19% of the tested compounds scored in any of these assays. Unless noted, the call rests on the fitted dose curve; in most records, active means well fitted curve in the direction sought with a large enough effect; inconclusive means small, poorly fitted or top-dose-only effect, or another doubt; inactive means no such curve, though single readings can be large; an effect the other way counts as inactive or inconclusive. Unless noted, on the % scale 0 is the no-effect control and ±100 the full control effect.

SMILES	DT40 TDP1 CPT	HT1080NT lethal	IL-1B inflam inh	TDP1 cell noCPT	HT1080 IDH1KD tx
Nc1nonc1C(=O)NCCNCc1c(OCc2ccccc2F)ccc2ccccc12	11µM*	?	-81*	11µM*	10µM*
Cc1oc2ccc(O)c(CN3CCOCC3)c2c1C(=O)Nc1cccc(C(F)(F)F)c1	16µM*	.	.	?	.
C[C@H]1CN([C@@H](C)CO)S(=O)(=O)c2ccc(-c3ccccc3)cc2O[C@H]1CN(C)C(=O)C1CCC1	?	-3%	19	15µM*	-6%
CCCS(=O)(=O)c1c(S(=O)(=O)CCC)c2c(C)cccn2c1C(=O)OC	13µM*	3%	-5	13µM*	16%
Cc1cc(N2CCN(C)CC2)nc2ccc(NC(=S)N3CCN(c4ccc(Cl)cc4)CC3)cc12	9.2µM*	?	38	?	?
CCOc1ccc(NC(=O)CN(C)C(=O)c2cc([N+](=O)[O-])ccc2N2CCOCC2)cc1OCC	-7%	-5%	-7	-25%	0%
O=C(NC(=S)Nc1cccc(NC(=S)NC(=O)c2ccccc2)c1)c1ccccc1	9.2µM*	-11%	32	10µM*	-18%
O=C(CNC(=O)c1cccc(-n2cccc2)c1)Nc1ccccc1Br	-19%	3%	?	-31%	3%
Cc1ccccc1-c1cc(NCc2ccccc2)ncn1	15µM*	.	.	21µM*	.
Clc1ccc2c(NCc3ccccc3)ccnc2c1	?	?	-99*	10µM*	-26%
Cc1cc(C(=O)CSc2nc(N)cc(N)n2)c(C)n1CCc1ccc(F)cc1	?	?	-66*	?	?
O=c1c2cn[nH]c2[nH]c(=S)n1-c1cccc(Cl)c1	?	-1%	5	-6%	6%
O=C(NCCN1C(=O)S/C(=C\c2cccnc2)C1=O)C1=NN(c2ccccc2)C(=O)CC1	?	-2%	0	23µM*	1%
CCOc1ccc(Nc2cc(C)nc3nc(Cc4ccc(Cl)cc4)nn23)cc1	?	.	.	0%	.
Cc1ccc(Cn2c(SCC(=O)NCC3CCCO3)nc3c2c(=O)n(C)c(=O)n3C)cc1 (centres undefined)	6%	13%	28	-11%	5%
O=C1N=C(N2CCCC2C(=O)O)S/C1=C\c1ccco1 (centres undefined)	8.2µM*	-3%	-1	18µM*	-12%
COC(=O)CCCCCc1ccc(C(C)=O)s1	7%	18%	20	2%	12%
COc1ccc(-c2ccc3c(N)c(C(=O)Nc4cccc(C)c4)sc3n2)cc1	16µM*	.	.	?	.
CCOc1ccc(NC(=O)Nc2cc(C(C)C)c(O)cc2C)cc1	?	-12%	-3	?	0%
O=C(COc1ccc(F)cc1)Nc1ccc(Cl)c(-c2nc3ccccc3[nH]2)c1	?	.	.	21µM*	.
CCOC(=O)c1cc2c(=O)n3ccccc3nc2n(CC2CCCO2)c1=NC(=O)c1ccc(OCC)cc1 (centres undefined)	6.5µM*	.	.	5.8µM*	.
O=C(CSc1nnc(-c2ccc(Cl)cc2)o1)N1CCc2ccccc21	5%	.	.	0%	.
O=[N+]([O-])c1nn(-c2ccc(Cl)cc2)n(O)c1=NCc1ccncc1	5.2µM*	-10%	?	10µM*	2%
O=C(NCc1cccs1)c1ccc2c(c1)N(Cc1cccc(F)c1)C(=O)c1ccccc1S2	-18%	.	.	-27%	.
CCN(CC)CCC(c1ccc(N(C)C)cc1)c1c(OC)cc(OC)c2ccc(=O)oc12 (centres undefined)	10µM*	-2%	-2	13µM*	-9%
SMILES	DT40 TDP1 CPT	HT1080NT lethal	IL-1B inflam inh	TDP1 cell noCPT	HT1080 IDH1KD tx
CC(=O)NCCNS(=O)(=O)c1ccc(C)c([N+](=O)[O-])c1	5%	7%	31	3%	0%
COc1ccc(/C=N/NC(=O)c2ccc(C)cc2)cc1CN1CCN(c2ccc(F)cc2)CC1	-5%	-7%	-18	?	2%
COc1cccc(CN2CCN(C(=S)NCc3ccc(Cl)cc3)CC2)c1	?	-16%	-27	21µM*	0%
O=C(NCCc1ccccc1)Nc1ccc(Cl)cc1	-7%	9%	-4	-8%	6%
CSc1nc2ccccc2cc1/C=C(\C#N)c1cccc(Cl)c1	?	4.6µM*	-2	?	4.6µM*
Cc1cc2ccccc2c[n+]1C	1%	.	.	-14%	.
O=C(CN1CCCc2ccccc21)N/N=C/c1ccc(F)cc1F	21µM*	6%	-2	15µM*	-14%
CC1=C(C(=O)N2CCCCCC2)CC(CC(=O)NCc2cccs2)C(=O)N1CCC1=CCCCC1 (centres undefined)	16µM*	1%	0	23µM*	9%
CCN(CC)S(=O)(=O)c1ccc(N)cc1	6%	0%	-4	-3%	-1%
CCOC(=O)c1cnc2c(C)cc(Cl)cc2c1NCCCN1CCOCC1	-25%	2%	-73*	?	5%
CCOc1ccc(S(=O)(=O)N2CCN(C(=O)c3oc4ccc(OC)cc4c3C)CC2)cc1	?	-20%	?	?	-12%
O=C(Cc1ccc(Cl)c(Cl)c1)Nc1cccc(S(=O)(=O)N2CCOCC2)c1	?	-24%	-80*	?	?
CCOC(=O)c1c(C)sc(-c2c(-c3ccccc3)[nH]c3[nH]c(=O)[nH]c(=O)c23)c1O	-5%	.	.	-15%	.
O=C(Cc1ccccc1)Nc1ccc(NC(=O)c2cccs2)c(Cl)c1	-4%	13%	-17	?	13%
COc1ccc(-c2cn[nH]c2-c2ccc(O)cc2O)cc1OC	-2%	-11%	12	?	-1%
CC(C)(C)c1ccc(C(=O)NCc2cccnc2)cc1	-19%	5%	16	?	-24%

Compound activity deposited in PubChem by National Center for Advancing Translational Sciences (NCATS).
